Test results published in PubChem BioAssay AID2685 (National Center for Advancing Translational Sciences (NCATS), 2010).
About 2,100 (0.66%) of roughly 320,000 compounds were called active. About 53% were inconclusive and are not listed. Calls follow the shape of the dose curve; as a rule, active = well fitted inhibition curve with a large enough effect in the signal ratio, with a control signal flat (not every such curve was filed as active); inconclusive = small, poorly fitted or top-dose-only effect, or effect the other way, or a change in a side signal; inactive = flat fitted curve, though single readings scatter; the % refers to the signal ratio. The full list was thinned out, with actives kept by preference.

Assay: qHTS Assay for Lipid Storage Modulators in Drosophila S3 Cells;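 as to cell number change: cells counted by Cell Tracker Red CMTPX staining in the red channel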; as to lipid storage change, negative = inhibition: % is scaled to controls: 0 for no effect and ±100 for the full control effect
Conditions: BODIPY lipid droplet fluorescence, 18-24 h, cells fed with added oleic acid; cell number change: measured here: cell count max response; series mostly up to 46.1 µM; lipid storage change, negative = inhibition: at the top concentration
How it was run: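 Drosophila S3 cells got compounds at several concentrations plus oleic acid (400 uM solution). Laser-scanning cytometry with 488 nm excitation read lipid droplets at 500-530 nm and cells at 575-640 nm. Percent activity was relative to 20 uM Triacsin C.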
Potency is read from the fitted curve at half-maximal effect.

| SMILES | lipid storage change, negative = inhibition | cell number change | Potency | outcome |
| --- | --- | --- | --- | --- |
| COc1ccc(C(C)=O)cc1COC(=O)c1cc(C)oc1C |  | -12.2% |  | inactive |
| CCOc1ccc(Cc2c(Cl)nc(N)nc2Cl)cc1 |  |  |  | inactive |
| CCOC(=O)/C(N=O)=C(\O)C1CCN(C(=O)OCC)CC1 | -5.07% (inactive) | 1.9% |  |  |
| COC(=O)Cn1c(=NC(=O)c2cc(OC)cc(OC)c2)sc2cc(OC)ccc21 | -18.2% (inactive) | -0.279% |  |  |
| CCOc1ccc(N2C(=O)c3cccnc3C2=O)cc1 | 12.3% (inactive) | -11.4% |  |  |
| Cc1ccc(NS(=O)(=O)c2ccc(NC(=O)C3CCCO3)cc2)cc1 (centres undefined) | -28% (inactive) | -28.7% |  |  |
| COc1ccc(NC(=O)C2CCN(S(=O)(=O)c3c(C)noc3C)CC2)cc1OC | -10.7% (inactive) | 0.165% |  |  |
| Cc1cccc(OCC(=O)Nc2ccc(S(=O)(=O)Nc3cc(C)nc(C)n3)cc2)c1 |  | 13.6% |  | inactive |
| Cc1ccc(C(=O)C2CCN(S(=O)(=O)c3ccccc3C(=O)O)CC2)cc1 | -9.15% (inactive) | 25.8% |  |  |
| CNC(=O)/C(C#N)=C/c1c(N2CCCCCC2)nc2ccccn2c1=O | 8.81% (inactive) | 0.926% |  |  |
| CC1=C(C(=O)N(C)C)C(c2ccc(Cl)c(Cl)c2)NC(=O)N1 (centres undefined) |  | -24.5% | 3.66 µM (active) |  |
| Cc1ccc(S(=O)(=O)Nc2ccc3c(c2)nc(CCN2CCN(c4ccccn4)CC2)n3C)cc1 |  | 24.4% | 16.4 µM (active) |  |
| C/C=C(\CS(=O)(=O)c1ccccc1)S(=O)(=O)c1ccccc1 |  | -14.9% | 5.17 µM (active) |  |
| Cc1cc(C)nc(SCC(=O)N/N=C/c2cccc([N+](=O)[O-])c2)n1 | 5.85% (inactive) | 0.279% |  |  |
| C/C(=N\N=C\c1cccc(F)c1)c1nnn(-c2nonc2N)c1C | 20.8% (inactive) | -1.27% |  |  |
| CN1/C(=C\C(=O)c2cccs2)Sc2ccccc21 | 24.2% (inactive) | 18.5% |  |  |
| COc1ccc(C(=O)c2sc(Nc3ccccc3)c(C(=O)Nc3ccc(OC)c(OC)c3)c2N)cc1 | 9.9% (inactive) | -20% |  |  |
| CC(C)CCN(C(=S)Nc1cccc(C(F)(F)F)c1)C(C)c1ccccn1 (centres undefined) |  | -20.3% | 32.6 µM (active) |  |
| CC(=O)NS(=O)(=O)c1ccc(NC(=O)c2cc3c(=O)n4ccccc4nc3s2)cc1 | 5.64% (inactive) | 21.8% |  |  |

| SMILES | lipid storage change, negative = inhibition | cell number change | Potency | outcome |
| --- | --- | --- | --- | --- |
| Cc1cc(C)c(C)c(S(=O)(=O)N[C@@H](C)C(=O)OCC(N)=O)c1C | -8.61% (inactive) | -24.5% |  |  |
| NC(=O)Cn1cc(/C=N\NS(=O)(=O)c2cccc([N+](=O)[O-])c2)c2ccccc21 |  | 1.79% |  | inactive |
| COc1ccc(CCNCc2c(OC)ccc3ccccc23)cc1OC | -2.82% (inactive) | 20.1% |  |  |
| Cc1ccc(NC(=O)Cn2nc(-c3ccccc3)nc2-c2ccccc2)c(C)c1 | -12.9% (inactive) | -8.2% |  |  |
| CCc1ccc(C(=O)/C=C/c2ccc([N+](=O)[O-])o2)cc1 |  | -21.1% | 1.3 µM (active) |  |
| O=C(N/C(=C\c1ccccc1)C(=O)N1CCCCC1)c1ccc(Br)o1 |  | 0.343% |  | inactive [at 0.369 µM] |
| CCCN1CCN(C(=O)c2noc3c2COc2ccc(C)cc2-3)CC1 | -30.8% (inactive) | -19.6% |  |  |
| COc1cccc2oc3ccc(C#Cc4ccccn4)cc3c(=O)c12 |  | -5.09% | 0.731 µM (active) |  |
| CCOc1ccc(-n2ccnc(SCC(=O)NC3CCCC3)c2=O)cc1 | 14.1% (inactive) |  |  |  |
| CC1CN(C(=O)CCN2C(=O)c3ccccc3C2=O)CC(C)O1 (centres undefined) | 3.2% (inactive) | 7.71% |  |  |
| CCCCCC(=O)Nc1nc(C)c(-c2csc(Nc3ccc(Cl)cc3)n2)s1 | 3.71% (inactive) | -19% |  |  |
| CCc1ccc(OCC(=O)N(C)CCC#N)c(Br)c1 |  |  |  | inactive |
| COc1ccc(C(=O)NN)cc1 | 1.51% (inactive) | 15% |  |  |
| Cc1[nH]c(=S)c(C#N)c(-c2ccccc2)c1C(=O)Nc1ccccc1 |  | -24.7% | 7.31 µM (active) |  |
| Cc1[nH]n(-c2ccccc2)c(=O)c1C(=O)c1ccc(Cl)cc1 | -5.87% (inactive) | -16% |  |  |
| Cc1cc(C)cc(N(CCC(=O)Nc2nnc(C)s2)S(=O)(=O)c2ccc(Cl)cc2)c1 | 13.3% (inactive) | -5.03% |  |  |
| CC(=O)Nc1cccc(/C(C)=N/NC(=O)c2ccc(NS(=O)(=O)c3cccs3)cc2)c1 | -1.63% (inactive) | 10.3% |  |  |
| O=C(CCn1nnc2ccccc21)OCC(=O)c1ccc([N+](=O)[O-])cc1 |  | 5.65% | 0.731 µM (active) |  |
| CN1CCCC(C(=O)C(C#N)c2ccccc2)C1 (centres undefined) |  | -21.6% | 29.1 µM (active) |  |

| SMILES | lipid storage change, negative = inhibition | cell number change | Potency | outcome |
| --- | --- | --- | --- | --- |
| COc1ccccc1C1C(C#N)=C(N)N(c2cccnc2)C2=C1C(=O)CC(C)(C)C2 (centres undefined) | -0.0654% (inactive) | -3.09% |  |  |
| COc1ccccc1Cn1c(C(C)C)nc2ccccc21 | 0.143% (inactive) | 8.07% |  |  |
| CC(NC(=O)CSc1n[nH]c(=O)n1C1CC1)C12CC3CC(CC(C3)C1)C2 (centres undefined) |  | 7.42% |  | inactive |
| COc1ccc(-n2c(=O)c(CCC(=O)N(C)Cc3ccccc3C)nc3ccccc32)cc1 |  | 24.8% |  | inactive |
| CCOC(=O)CSc1ncnc2c1cnn2-c1ccccc1 | 0.461% (inactive) | -3.98% |  |  |
| COc1ccc([N+](=O)[O-])cc1NC(=O)CSc1nc(C)c(C)c(C)n1 | 7.69% (inactive) | 1.59% |  |  |
| O=C(NCC1CC1)c1onc(CSc2ccc(F)cc2)c1C(=O)NCC1CC1 | -7.02% (inactive) | 10.6% |  |  |
| Cc1ccc(-n2c(C)cc(C(=O)COC(=O)c3ccc[nH]c3=O)c2C)cc1C | 1.49% (inactive) | -2.22% |  |  |
| Cc1ccc(NC2=NCCC2)cc1Cl | -2.15% (inactive) |  |  |  |
| O=C(NNC(=O)c1ccccc1O)c1ccc(NS(=O)(=O)c2ccc(F)c(F)c2)cc1 | 8.77% (inactive) | 6.77% |  |  |
| Cc1ccc2nc3sc(-c4nnc(-c5ccccc5[N+](=O)[O-])o4)c(N)c3cc2c1 |  |  |  | inactive |
| CCOC(=O)CNc1c(-c2ccc(O)cc2)nc2ccccn12 | 21.7% (inactive) | 4.87% |  |  |
| COc1cccc(C(=O)Nc2cccc(NC(C)=O)c2)c1 | 13.3% (inactive) | -21% |  |  |
| CCOc1cc(/C=C2\SC(=Nc3ccc(F)cc3)N(c3ccc(F)cc3)C2=O)ccc1OCC(=O)O | 11.8% (inactive) | -5.36% |  |  |
| COc1ccc(OCCNC(=O)c2ccccc2OCC(=O)N2CCCCC2)cc1 | -8.65% (inactive) | -14.3% |  |  |
| COC(=O)CNC(=O)CNC(=O)Nc1ccccc1 | 7.48% (inactive) | 1.69% |  |  |
| CC(C)(C)N(Cc1ccccc1)C(=O)COC(=O)c1cccc([N+](=O)[O-])c1 | 24.6% (inactive) | 17.2% |  |  |
| COc1ccc2nc(SCc3ccccc3C)nc(C)c2c1 | -4.04% (inactive) | -12.5% |  |  |
| CCOC(=O)C1=C(COC(=O)Cc2ccc(Cl)cc2)NC(=O)NC1C (centres undefined) | 19.6% (inactive) | 5.22% |  |  |
